From PubChem
gsp antagonist = gsp mutant antagonism | Potency, µM (top dose mostly 76.9 µM), without a hit: at the top dose activity change, negative = inhibition, usual class: inhibitors | gsp-mutant cells, cAMP HTRF, 30 min | AID 624288 | actives 0.4% (n = 340,000); calls by dose curve; cell line not stated here;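 also: intracellular cAMP measured with PDE inhibitor Ro 20-1724 present during compound exposure; potency is read from the fitted curve at half-maximal effect; % is scaled to controls: 0 for no effect and ±100 for the full control effect; nearly all actives have a fitted effect of over 65% in size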
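Measurement of cellular cAMP by homogeneous time-resolved fluorescence following a 30 min compound exposure at 37C. The PDE inhibitor […] was present throughout; the assay buffer was DPBS with 0.05% BSA and 0.005% Tween 20.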
hERG WT inh = blocks the wildtype human KCNH2 potassium channel; Q12809; U2OS, BacMam KCNH2, thallium flux FluxOr; hits give low values; activity change, % at 1.84 µM; actives 0.37% (n = 340,000);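 active = maximum activity change below -70%; inconclusive = maximum activity change between -70% and -50%; inactive = maximum activity change above -50%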; also: % is scaled to controls: 0 for no effect and ±100 for the full control effect
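U2OS cells transduced with wild-type KCNH2 virus are loaded with FluxOr dye for 45 min, and thallium flux is measured in kinetic reads before and after stimulation buffer. Rate constants are normalized to DMSO controls.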
KCNH2 3.1 block = KCNH2 3.1 (human) potassium channel inhibition; activity change, % (tested at about 1.8 µM); actives 0.95% (n = 340,000); U2OS KCNH2 3.1, thallium flux FluxOr; hits give low values;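 active = maximum activity change below -70%; inconclusive = maximum activity change from -70% to -50%; inactive = maximum activity change above -50%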;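 also: thallium influx rate constant from kinetic fluorescence after stimulation buffer; % is scaled to controls: 0 for no effect and ±100 for the full control effect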
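Measured as rate of thallium-driven FluxOr signal in transduced U2OS cells carrying the 3.1 channel, read kinetically for 2 min upon stimulation; values are rate constants scaled to DMSO control wells.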
gsp ag = activates gsp, the McCune-Albright syndrome mutation; gsp mutant cells, cAMP HTRF, 30 min; AID 624287; actives 0.13% (n = 340,000); Potency, µM (doses to about 76.9 µM), without a hit: at the top dose activation (cAMP increase), usual class: activators; active = well fitted activation curve with a large enough effect; inconclusive = small, poorly fitted or top-dose-only effect, or another doubt; inactive = no such curve, though single readings can be large or run the other way; cell line not stated here;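 also: phosphodiesterase inhibitor Ro 20-1724 added with compounds to block cAMP breakdown; potency is read from the fitted curve at half-maximal effect; nearly all actives have a fitted effect of over 60% in size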
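Cells stably selected in G418 were plated at 2000/well, grown 16-24 hr, then given compounds in DMSO with the PDE inhibitor […] (300 uM solution added) for 30 min at 37C; cAMP was read by HTRF.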
Akt phos inh = Akt phosphorylation inhibition | Neuro2A IGF-stimulated pAkt S473 HTRF, 20 min; hits give low values | activity change, % for hits at 50 µM | actives 0.32% (n = 360,000); in the data active = activity change below about -80%; inconclusive = mostly about -51% to -80%; also: % is scaled to controls: 0 for no effect and ±100 for the full control effect
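Neuro2A cells in DMEM with 0.5% FBS, overnight at 37 deg C, given compound at single 50 µM final, then IGF (6 nM final) for 20 min at 37 deg C. Lysed; phospho-Akt Ser473 by HTRF after 24 h, 665/615 ratio.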
GRP78 ERSR act = ER stress response induction in glioma | U87-MG GRP78 promoter luciferase reporter, 16 h | Potency, µM, for inactives: at the highest dose activation, usual class: activators | actives 0.02% (n = 420,000) | AID 602332; active = well fitted activation curve with a large enough effect; inconclusive = small, poorly fitted or top-dose-only effect; inactive = no such curve, though single readings can be large or run the other way; also: potency is read from the fitted curve at half-maximal effect; series mostly up to about 76 µM; % of control where 0% means no effect; nearly all actives have a fitted effect of over 35% in size
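Stably transfected U87-MG human glioma cells carrying a GRP78-based luminescent sensor were seeded at 1000 cells/well, pin-dosed with compounds and incubated 16 h. Luciferase reagent was then added, and end-point luminescence was read after 10 min at room temperature.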
An asterisk follows results filed as active; i = inactive; ? = inconclusive; / = no result given; [ ] = another dose, or the depositor's remark. The list is not random: actives were taken first. Their share in the collection is about 1.6%.

SMILES	gsp antagonist	hERG WT inh	KCNH2 3.1 block	gsp ag	Akt phos inh	GRP78 ERSR act
Cc1ccc(C(=O)NCC(c2ccco2)N2CCCCC2)s1 (stereo not given)	9%	15	-71*	12%	i	1%
CCN(CC)CCN1C(=O)/C(=C\c2ccc(Cl)c([N+](=O)[O-])c2)SC1=Nc1ccc(OC)cc1	-20%	-47	-99*	-1%	i	-13%
O=C(CN1CCN(c2ccc(F)cc2)CC1)NCc1ccc(Cl)cc1	3%	26	-77*	-14%	i	-3%
CCN(CC)c1ccc(/C=C/c2ccccn2)cc1	/	/	/	/	/	-7%
Cc1ccc(C)c(N2CCN(S(=O)(=O)c3ccc4c(c3)CCN4C(=O)CCC(=O)O)CC2)c1	-22%	5	-4	-23%	i	1%
Cc1cc(-c2c(C)[nH]n(-c3ccc(Cl)cc3)c2=O)n(-c2ccc(Cl)cc2)n1	32µM*	3	4	-14%	i	-4%
CSCSC1=C(C#N)C(c2ccccc2Cl)C(C(C)=O)=C(C)N1 (stereo not given)	-4%	5	1	0%	-106%*	-3%
Cc1ccc2nc(C)/c(=N\O)c(C)nc2c1	-3%	1	-3	-72%	i	8%
COc1ccc(NC(=O)CN2CCN(CC(=O)Nc3ccc(F)cc3F)CC2)cc1	2%	-120*	-117*	9%	i	3%
c1ccc(OCCSc2nnnn2C2CCCCC2)cc1	-12%	2	-2	12%	-112%*	-1%
CC1CCCC(C)N1C(=O)COC(=O)CNC(=O)c1sc2ccccc2c1Cl (stereo not given)	-14%	4	2	5%	i	0%
COc1cccc(NC(=O)CN(C)C(=O)c2cc(-c3ccccc3)nc3ccccc23)c1	?	-3	-1	4%	i	-4%
O=[N+]([O-])c1ccc(N=Nc2ccc(O)c3ccccc23)cc1	25µM*	-6	12	16%	i	1%
CC(C)CNS(=O)(=O)c1ccc(CCC(=O)N2CCC(C(N)=O)CC2)cc1	8%	4	-113*	-6%	i	0%
Cc1ccc(CNC(=O)C2CCC(=O)N(CCc3cccc(F)c3)C2)cc1 (stereo not given)	-2%	-5	-84*	-17%	i	-1%
COC(=O)c1nnn(-c2ccc(F)c(Cl)c2)c1C(=O)OC	15%	5	-70*	7%[15.4 µM]	i	-1%
Cc1cccc(-n2c(SCC(N)=O)nc3c(c2=O)C2(CCCC2)Cc2ccccc2-3)c1	3%	-2	3	10µM*	i	-3%
Cc1nc(C)n(CC(=O)NCC2Cc3cc(-c4ccsc4)cc(Cl)c3O2)n1 (stereo not given)	/	/	/	/	/	-1%
CC1CCN(CCCC(=O)c2ccc(F)cc2)CC1	/	/	/	/	/	-5%
Cc1ccc(N(C(=O)CNC(=O)c2ccco2)C(C(=O)NC2CCCC2)c2cccnc2)cc1C (stereo not given)	16%	-189*	3	3%	i	-5%
O=C(NC(c1cccnc1)C(F)(F)F)c1cnn(-c2nccc(-c3cccs3)n2)c1C1CC1 (stereo not given)	/	/	/	/	/	2%
COc1ccc(CN2CCCC(C(=O)c3ccc(Cl)cc3)C2)cc1Cn1cccn1 (stereo not given)	-2%	-106*	-96*	-4%	i	-1%
CCN1C(=O)c2ccc(C(=O)Nc3ncc(C)s3)cc2C1=O	8%	1	4	8%[15.4 µM]	i	0%
CCN(CC)c1ccc(NC(=O)CN2CCN(CC(=O)Nc3ccc(OC)cc3)CC2)cc1	5%	6	-86*	-1%	i	-7%
O=c1c2oc3ccccc3c2[nH]c(=S)n1-c1ccccc1	12%	-11	4	3.5µM*	i	4%
Cc1nc2cc(NC(=O)[C@@H]3C[C@@H](Sc4ccccn4)CN3C3CCCCCC3)ccc2s1	/	/	/	/	/	-5%
COc1ccccc1-c1n[nH]c(=S)o1	24%	-18	12	?	i	-3%
